This is an account of results in PubChem BioAssay (EPA / NIEHS).

Molecules are shown by their SMILES. Activity calls are given as the source filed them. How the source made its calls: active means hit-call score of the fitted dose curve at least 0.9, where 1 is the maximum; inactive means score below 0.9.

One may read the AC50 as the concentration at which the activity in the assay is half-maximal.

Settings in all cases: mRNA level, 48 h; actives raise or lower the signal
Read-out in experiment [1]: Fatty Acid-Binding Protein 1 (FABP1), FABP1 (gene 2168)
Description: LTEA_HepaRG_FABP1: Life Technologies and Expression Analysis (LTEA) Assay for Fatty Acid-Binding Protein 1 (FABP1) using HepaRG (AID 2283494). In short, it runs like this: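 FABP1 expression by TaqMan qRT-PCR, normalised to three housekeeping genes, in HepaRG cells after 48 h chemical treatment. Eight-point half-log series topping at 100 uM in 0.5% DMSO, duplicates; gain or loss fitted relative to vehicle.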

Read-out in experiment [2]: Cytochrome P450 4A22 (Homo sapiens) (UniProt Q5TCH4)
Description: LTEA_HepaRG_CYP4A22: Life Technologies and Expression Analysis (LTEA) Assay for Cytochrome P450 4A22 (CYP4A22) using HepaRG (AID 2283495). Summed up: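 qRT-PCR of CYP4A22 mRNA (Fluidigm TaqMan, normalized to three housekeeping genes) after 48 h chemical exposure of HepaRG cells; 8-point half-log series, top 100 uM, 0.5% DMSO vehicle. Bidirectional curve fitting vs DMSO baseline.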

Read-out in experiment [3]: Cytochrome P450 7A1 (Homo sapiens) (UniProt P22680)
Description: LTEA_HepaRG_CYP7A1: Life Technologies and Expression Analysis (LTEA) Assay for Cytochrome P450 7A1 (CYP7A1) using HepaRG (AID 2283496). In short, it runs like this: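 HepaRG, 48 h exposure, 8-pt half-log series from 100 uM, 0.5% DMSO vehicle, duplicates. Readout: TaqMan qRT-PCR mRNA vs three housekeeping genes; bidirectional curve fit against DMSO baseline.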

Read-out in experiment [4]: Glutathione S-Transferase (GSTA2), GSTA2 (gene 2939)
Description: LTEA_HepaRG_GSTA2: Life Technologies and Expression Analysis (LTEA) Assay for Glutathione S-Transferase (GSTA2) using HepaRG (AID 2283497). Summed up:
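GSTA2 transcript levels came from Fluidigm TaqMan qRT-PCR normalized to three housekeeping genes, fitted in both directions against DMSO. HepaRG cultures received chemicals for 48 h in serum-free induction medium (0.5% DMSO), 8 half-log concentrations up to 100 uM, duplicate.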

Read-out in experiment [5]: Glutamate-cysteine ligase catalytic (GCLC), GCLC (gene 2729)
In words: LTEA_HepaRG_GCLC: Life Technologies and Expression Analysis (LTEA) Assay for Glutamate-cysteine ligase catalytic (GCLC) using HepaRG (AID 2283498). In short, it runs like this:
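Expression by TaqMan qRT-PCR, normalized to three housekeeping genes (ACTB, GAPDH, POLR2A), with up- or down-regulation fitted against DMSO. HepaRG cells dosed in duplicate for 48 h with 8 half-log concentrations up to 100 uM, vehicle 0.5% DMSO.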

Read-out in experiment [6]: growth arrest and DNA damage 45 (GADD45G), GADD45G (gene 10912)
In words: LTEA_HepaRG_GADD45G: Life Technologies and Expression Analysis (LTEA) Assay for growth arrest and DNA damage 45 (GADD45G) using HepaRG (AID 2283499). In short, it runs like this: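 Differentiated human HepaRG cells in serum-free induction medium were exposed for 48 h to 8 half-log concentrations up to 100 uM in 0.5% DMSO, in duplicate. GADD45G mRNA was measured by TaqMan qRT-PCR, normalised to ACTB, GAPDH and POLR2A, and fitted bidirectionally against DMSO.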

Read-out in experiment [7]: Glutamate-cysteine ligase regulatory (GCLM), GCLM (gene 2730)
Description: LTEA_HepaRG_GCLM: Life Technologies and Expression Analysis (LTEA) Assay for Glutamate-cysteine ligase regulatory (GCLM) using HepaRG (AID 2283500). In short, it runs like this:
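GCLM expression quantified by qRT-PCR, normalized to three housekeeping genes, after 48 h chemical treatment of HepaRG cells in duplicate at 8 concentrations (top 100 uM, half-log steps, 0.5% DMSO). Changes fitted both directions against vehicle.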

Read-out in experiment [8]: Glutathione S-transferase M3 (GSTM3), GSTM3 (gene 2947)
Description: LTEA_HepaRG_GSTM3: Life Technologies and Expression Analysis (LTEA) Assay for Glutathione S-transferase M3 (GSTM3) using HepaRG (AID 2283501). In short, it runs like this:
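Differentiated HepaRG cells in serum-free induction medium were exposed in duplicate for 48 h to 8 half-log concentrations up to 100 uM in 0.5% DMSO. GSTM3 mRNA was measured by TaqMan qRT-PCR, normalized to ACTB/GAPDH/POLR2A, and fitted bidirectionally versus DMSO.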

Read-out in experiment [9]: Heat shock 70 kDa protein 1 (HSPA1A), gene 3303
In words: LTEA_HepaRG_HSPA1A: Life Technologies and Expression Analysis (LTEA) Assay for Heat shock 70 kDa protein 1 (HSPA1A) using HepaRG (AID 2283502). In short, it runs like this: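 HSPA1A expression measured by qRT-PCR with ACTB/GAPDH/POLR2A normalization; curves fitted in both directions relative to DMSO vehicle. Exposure: 48 h in HepaRG cells, duplicate 8-point half-log series from 100 uM, 0.5% DMSO, serum-free induction medium.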

Read-out in experiment [10]: HGF (gene 3082)
In words: LTEA_HepaRG_HGF: Life Technologies and Expression Analysis (LTEA) Assay for Hepatocyte Growth Facto (HGF) using HepaRG (AID 2283505). Summed up: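 Differentiated human HepaRG cells in serum-free induction medium were exposed in duplicate for 48 h to eight concentrations (top 100 uM, half-log steps, 0.5% DMSO). HGF mRNA was quantified by qRT-PCR, normalized to ACTB, GAPDH and POLR2A.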

Read-out in experiment [11]: Insulin Like Growth Factor 1 (IGF1), IGF1 (gene 3479)
Description: LTEA_HepaRG_IGF1: Life Technologies and Expression Analysis (LTEA) Assay for Insulin Like Growth Factor 1 (IGF1) using HepaRG (AID 2283506). Summed up: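 Expression measured by TaqMan qRT-PCR on a Fluidigm array, with three housekeeping genes for normalisation, after 48 h treatment of HepaRG cells. Top concentration 100 uM with half-log steps, 0.5% DMSO vehicle, bidirectional fit.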

Read-out in experiment [12]: Intercellular Adhesion Molecule 1 (ICAM1), ICAM1 (gene 3383)
In words: LTEA_HepaRG_ICAM1: Life Technologies and Expression Analysis (LTEA) Assay for Intercellular Adhesion Molecule 1 (ICAM1) using HepaRG (AID 2283507). Summed up:
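Differentiated HepaRG cells in serum-free induction medium were exposed in duplicate for 48 h to eight half-log concentrations up to 100 uM in 0.5% DMSO. Transcript levels were measured by qRT-PCR normalized to ACTB, GAPDH and POLR2A; bidirectional fits relative to DMSO.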

Read-out in experiment [13]: Insulin-like growth factor-binding protein 1 (IGFBP1), IGFBP1 (gene 3484)
In words: LTEA_HepaRG_IGFBP1: Life Technologies and Expression Analysis (LTEA) Assay for Insulin-like growth factor-binding protein 1 (IGFBP1) using HepaRG (AID 2283508). In short, it runs like this:
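Differentiated human HepaRG cells in serum-free induction medium were exposed in duplicate for 48 h to eight concentrations, top 100 uM with half-log dilutions, in 0.5% DMSO. Transcript levels came from qRT-PCR normalised to ACTB, GAPDH and POLR2A, fitted bidirectionally against DMSO.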

Read-out in experiment [14]: Interleukin 6 (IL6), IL6 (gene 3569)
In words: LTEA_HepaRG_IL6: Life Technologies and Expression Analysis (LTEA) Assay for Interleukin 6 (IL6) using HepaRG (AID 2283509). In short, it runs like this: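 Transcript levels, normalized to three housekeeping genes, were quantified by qRT-PCR after 48 h chemical treatment of HepaRG cells. Eight-point half-log series from 100 uM in 0.5% DMSO, duplicates. Fitted both directions against DMSO baseline.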

Read-out in experiment [15]: Interleukin 6 Receptor (IL6R), IL6R (gene 3570)
In words: LTEA_HepaRG_IL6R: Life Technologies and Expression Analysis (LTEA) Assay for Interleukin 6 Receptor (IL6R) using HepaRG (AID 2283510). In short, it runs like this:
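IL6R transcript level by qRT-PCR after 48 h chemical exposure (8-point, half-log, max 100 uM, 0.5% DMSO vehicle) of HepaRG cells in serum-free induction medium. Normalized to three housekeeping genes; curves fitted in both directions relative to DMSO.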

Read-out in experiment [16]: Potassium channel subfamily K member 1 (KCNK1), KCNK1 (gene 3775)
In words: LTEA_HepaRG_KCNK1: Life Technologies and Expression Analysis (LTEA) Assay for Potassium channel subfamily K member 1 (KCNK1) using HepaRG (AID 2283511). Summed up:
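KCNK1 transcript measured by TaqMan qRT-PCR against three housekeeping genes, after HepaRG cells were treated 48 h with eight half-log concentrations (top 100 uM, 0.5% DMSO). Curves fitted bidirectionally relative to vehicle.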

Read-out in experiment [17]: JUN Transcription Factor, JUN (gene 3725)
Description: LTEA_HepaRG_JUN: Life Technologies and Expression Analysis (LTEA) Assay for JUN Transcription Factor using HepaRG (AID 2283513). Summed up:
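mRNA measured by TaqMan qRT-PCR after 48 h chemical exposure of HepaRG cultures; normalization to three housekeeping genes. Duplicate eight-point half-log curves from 100 uM in 0.5% DMSO; gain or loss fitted against DMSO baseline.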

Read-out in experiment [18]: Hypoxia-inducible factor 1-alpha (Homo sapiens) (UniProt Q16665)
Description: LTEA_HepaRG_HIF1A: Life Technologies and Expression Analysis (LTEA) Assay for Hypoxia-inducible factor 1 (HIF1A) Trancription factor using HepaRG (AID 2283503). Summed up: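 HIF1A transcript level read by qRT-PCR (ACTB, GAPDH, POLR2A normalization) after 48 h chemical exposure of HepaRG cultures. Eight half-log concentrations, top 100 uM, 0.5% DMSO vehicle, duplicates; bidirectional curve fit against DMSO baseline.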

Read-out in experiment [19]: 3-Hydroxy-3-Methylglutaryl-CoA Synthase 2 (HMGCS2), HMGCS2 (gene 3158)
In words: LTEA_HepaRG_HMGCS2: Life Technologies and Expression Analysis (LTEA) Assay for 3-Hydroxy-3-Methylglutaryl-CoA Synthase 2 (HMGCS2) using HepaRG (AID 2283504). Summed up: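 Differentiated human HepaRG cells were exposed in duplicate for 48 h in serum-free induction medium to eight concentrations (top 100 uM, half-log steps, 0.5% DMSO). HMGCS2 mRNA was quantified by TaqMan qRT-PCR, normalised to ACTB, GAPDH and POLR2A, then fitted bidirectionally against DMSO.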

Sequence of Hypoxia-inducible factor 1-alpha (Homo sapiens) (Q16665 whole entry, looked up): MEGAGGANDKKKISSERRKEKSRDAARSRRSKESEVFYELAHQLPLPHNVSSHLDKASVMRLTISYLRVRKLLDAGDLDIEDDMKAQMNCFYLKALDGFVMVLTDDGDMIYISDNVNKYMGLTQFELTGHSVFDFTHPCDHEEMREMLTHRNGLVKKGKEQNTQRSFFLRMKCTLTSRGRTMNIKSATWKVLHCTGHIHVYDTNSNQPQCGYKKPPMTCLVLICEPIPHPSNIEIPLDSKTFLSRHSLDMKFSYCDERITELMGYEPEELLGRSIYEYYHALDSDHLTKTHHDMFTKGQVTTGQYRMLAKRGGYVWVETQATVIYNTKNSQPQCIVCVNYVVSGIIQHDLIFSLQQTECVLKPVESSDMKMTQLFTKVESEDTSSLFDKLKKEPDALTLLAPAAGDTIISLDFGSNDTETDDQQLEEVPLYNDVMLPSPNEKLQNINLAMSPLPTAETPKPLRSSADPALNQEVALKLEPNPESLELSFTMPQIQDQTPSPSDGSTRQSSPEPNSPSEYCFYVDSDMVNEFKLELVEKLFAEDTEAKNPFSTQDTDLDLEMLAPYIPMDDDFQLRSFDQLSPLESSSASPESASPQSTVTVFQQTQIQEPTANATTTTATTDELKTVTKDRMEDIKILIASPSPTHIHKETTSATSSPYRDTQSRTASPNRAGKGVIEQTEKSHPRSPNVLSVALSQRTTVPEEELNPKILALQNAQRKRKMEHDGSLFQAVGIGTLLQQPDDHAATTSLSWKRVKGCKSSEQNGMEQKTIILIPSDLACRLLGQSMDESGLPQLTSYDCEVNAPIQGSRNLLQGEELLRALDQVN

Consider `O=P(Oc1ccccc1)(Oc1ccccc1)Oc1ccccc1`, for which the result in [1], in experiment [2], in [3], in experiment [4], in [8] and in experiment [9] was inactive. For the same molecule, the outcome in experiment [10], in experiment [12], in [14], in experiment [15], in experiment [16] and in [17] was inactive. Further, the AC50 was 74.9 µM (active) in experiment [5]; 50 µM (active) in experiment [6]; 50 µM (active) in experiment [7]; 4.15 µM (active) in experiment [11]; 37.8 µM (active) in experiment [13].
On to `ClC1=C(Cl)C2(Cl)C3C(Cl)C(Cl)CC3C1(Cl)C2(Cl)Cl` (stereo not drawn), for which the AC50 was 12.5 µM (active) in experiment [1]; 26.2 µM (active) in experiment [2]; 10.4 µM (active) in experiment [3]; 50 µM (active) in [7]; 4.98 µM (active) in [18]; 31.7 µM (active) in [19]. Besides, the AC50 in experiment [11] was 23.5 µM (active). In addition, the outcome in [4], in [5], in [6], in experiment [8], in [9] and in experiment [10] was inactive. Also, the molecule was classed as inactive in experiment [12], in [13], in experiment [14], in experiment [15], in [16] and in experiment [17].
`CCNc1nc(Cl)nc(NC(C)(C)C)n1`: the AC50 in experiment [1] was 28.7 µM (active); in experiment [2], 11 µM (active); in [11], 13.1 µM (active). Also, the outcome in experiment [3], in [4], in experiment [5], in experiment [6], in experiment [7] and in experiment [8] was inactive. Further, the call in experiment [9], in [18], in [19], in [10], in experiment [12] and in [13] was inactive. For the same molecule, the molecule was classed as inactive in [14], in experiment [15], in experiment [16] and in experiment [17].
As for `Nc1cc2c3c(c1)C(c1ccccc1)=N[C@@H](NC(=O)c1cccnc1)C(=O)N3CC2`, the AC50 is 50 µM (active) in [1], 10.9 µM (active) in experiment [2] and 11.8 µM (active) in [11]. Besides, the outcome in experiment [3], in experiment [4], in experiment [5], in experiment [6], in experiment [7] and in experiment [8] was inactive. Besides, the call in experiment [9], in [18], in experiment [19], in experiment [10], in experiment [12] and in [13] was inactive. In addition, the molecule was called inactive in experiment [14], in experiment [15], in [16] and in experiment [17].
Consider `ClC(Cl)c1ccccc1`, for which the call in experiment [1], in experiment [2], in [3], in experiment [4], in experiment [5] and in [6] was inactive. The outcome in [7], in experiment [8], in experiment [9], in [18], in [19] and in [10] was inactive. The result in [11], in experiment [12], in [13], in experiment [14], in experiment [15] and in [16] was inactive. In addition, the molecule was called inactive in experiment [17].
